The source made the active and inactive calls.

This is an account of results in PubChem BioAssay.

Experiment [1] has as its system Human papillomavirus type 1a protein E7 (residues 44-93). In words: small molecules binding HPV E7 44-93 – biochemical, small-molecule microarray, residues 44-93, 635 nm fluorescence, primary screen (AID 1108).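 Further: E7 fragment applied at 1 µg/mL in TBST for 1 h at 4 C; score combines spot fluorescence with its signal to noise ratio.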 Conditions: fluorescence 635 nm, higher = more signal.
Experiment [2] is described as follows: hepatitis C replication reporter changes, two-sided – Huh7 cells, luciferase reporter, HCV replication inhibitor project, primary screen (AID 1109).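 Further: huh7 hepatoma cells harbouring a luciferase neomycin HCV replicon reporter; luciferase luminescence as measure of HCV replicon replication; test concentration not given here.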 Conditions: Huh7 HCV replicon luciferase reporter, 48 h; higher = more signal.
Experiment [3] concerns the target Left-right determination factor 2 (Homo sapiens) (UniProt O00292). In words: small molecules binding LEFTY2 protein – biochemical, small-molecule microarray, 635 nm fluorescence scan, primary screen (AID 1110). The conditions noted are these: higher = more signal.
Experiment [4] deals with Calmodulin-1 (Homo sapiens) (UniProt P0DP23). In words: small molecules binding calmodulin-1 with EGTA – biochemical, small-molecule microarray, Cy5-labelled CALM1, profiling panel (AID 1111).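 Further: labelled calmodulin applied in Tris saline Tween buffer holding calcium plus EGTA and DTT.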 Conditions: Cy5-CALM1 binding fluorescence, higher = more signal.
For experiment [5] the target is unchanged. In words: small molecules binding Ca-loaded calmodulin-1 – biochemical, small-molecule microarray, Cy5-labelled CALM1, plus calcium, artefact control for SMM control-protein annotation, profiling panel (AID 1112).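 Further: score merges spot fluorescence with signal to noise from triplicate slides.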 Conditions: Cy5-CALM1 binding fluorescence, higher = more signal.
The nature of experiment [6]: probe aWnt5a binding to arrayed compounds – biochemical, biotinylated probe, 635/667 nm fluorescence, primary screen (AID 1113).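 Further: score merges 667 nm fluorescence intensity with signal-to-noise per printed feature.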 The conditions noted are these: small-molecule microarray, higher = more signal.
Experiment [7] can be described thus: probe aShh binding to arrayed compounds – biochemical, biotinylated probe, 635/667 nm fluorescence, primary screen (AID 1114).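 Further: probe is biotin-labelled aShh protein from a stem cell growth factor screen; measures binding of labelled protein to compounds printed on the slide; score merges feature fluorescence at 667 nm with signal-to-noise.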 The conditions noted are these: small-molecule microarray, higher = more signal.
Experiment [8] can be described thus: probe aNog binding to arrayed compounds – biochemical, biotinylated probe, 635/667 nm fluorescence, primary screen (AID 1115).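 Further: probe is biotinylated aNog protein used at 0.15 µg/mL for 1 h at 4 C; z-score combines 667 nm fluorescence of each spot with its signal to noise.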 Conditions: small-molecule microarray, higher = more signal.
In experiment [9] the target is Torsin-1A-interacting protein 1 (Homo sapiens) (UniProt Q5JTV8). In words: compound microarray binding of lysate hLAP1 – cell lysate, small-molecule microarray, COS7 lysate, 635/667 nm fluorescence, primary screen (AID 1116). Conditions: 635 nm fluorescence, higher = more signal.
Chain of Torsin-1A-interacting protein 1 (Homo sapiens) (Q5JTV8 whole entry, looked up): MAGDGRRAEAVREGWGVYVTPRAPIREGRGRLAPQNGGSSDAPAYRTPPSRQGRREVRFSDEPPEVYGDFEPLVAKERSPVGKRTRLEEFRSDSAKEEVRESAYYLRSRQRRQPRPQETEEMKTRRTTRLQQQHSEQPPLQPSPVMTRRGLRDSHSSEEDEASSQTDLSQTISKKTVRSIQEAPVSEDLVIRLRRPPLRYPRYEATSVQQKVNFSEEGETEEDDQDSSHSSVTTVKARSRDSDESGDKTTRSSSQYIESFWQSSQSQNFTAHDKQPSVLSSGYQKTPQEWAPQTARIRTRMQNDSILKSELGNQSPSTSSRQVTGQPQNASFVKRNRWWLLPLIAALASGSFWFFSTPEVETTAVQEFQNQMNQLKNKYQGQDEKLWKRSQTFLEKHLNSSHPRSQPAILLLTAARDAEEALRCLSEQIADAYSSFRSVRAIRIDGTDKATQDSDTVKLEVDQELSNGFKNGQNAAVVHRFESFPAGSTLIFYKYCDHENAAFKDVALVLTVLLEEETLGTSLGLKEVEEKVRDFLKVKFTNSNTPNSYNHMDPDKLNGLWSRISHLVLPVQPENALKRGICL
In experiment [10] the target is Alpha-bungarotoxin (Bungarus multicinctus) (UniProt P60615). In words: compounds binding labelled alpha-BTX control protein – biochemical, small-molecule microarray, Alexa647 label, 635/667 nm fluorescence, artefact control for SMM control protein annotation, profiling panel (AID 1117). The conditions noted are these: alpha-BTX-A647 binding fluorescence, higher = more signal.
Chain of Alpha-bungarotoxin (Bungarus multicinctus) (P60615 whole entry, looked up): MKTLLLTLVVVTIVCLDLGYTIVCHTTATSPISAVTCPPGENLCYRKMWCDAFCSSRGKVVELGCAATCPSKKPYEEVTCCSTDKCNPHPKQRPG

The target of a further experiment is Albumin (Bos taurus) (UniProt P02769). In words: compounds binding labelled BSA control protein – biochemical, small-molecule microarray, Alexa647 label, 635/667 nm fluorescence, artefact control for SMM control protein annotation, profiling panel (AID 1118).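 Further: score merges 667 nm emission intensity and signal-to-noise per printed compound spot.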 Conditions: BSA-A647 binding, fluorescence 635 nm, higher = more signal.
Chain of Albumin (Bos taurus) (P02769 whole entry, looked up): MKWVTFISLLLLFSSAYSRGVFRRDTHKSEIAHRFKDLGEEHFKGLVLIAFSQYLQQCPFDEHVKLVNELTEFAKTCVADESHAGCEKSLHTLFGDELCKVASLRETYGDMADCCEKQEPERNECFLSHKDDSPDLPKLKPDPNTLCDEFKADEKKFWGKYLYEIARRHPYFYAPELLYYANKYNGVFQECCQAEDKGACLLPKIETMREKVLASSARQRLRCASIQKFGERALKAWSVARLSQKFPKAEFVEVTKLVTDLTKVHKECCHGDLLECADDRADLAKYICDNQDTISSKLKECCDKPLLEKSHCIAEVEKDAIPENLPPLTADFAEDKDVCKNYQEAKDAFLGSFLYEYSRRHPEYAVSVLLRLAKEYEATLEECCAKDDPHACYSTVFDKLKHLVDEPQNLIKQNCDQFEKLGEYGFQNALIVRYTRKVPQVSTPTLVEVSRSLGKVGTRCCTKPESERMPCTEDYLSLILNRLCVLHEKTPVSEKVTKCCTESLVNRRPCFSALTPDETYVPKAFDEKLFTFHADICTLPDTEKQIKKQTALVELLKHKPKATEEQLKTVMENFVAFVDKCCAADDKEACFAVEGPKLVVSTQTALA
Experiment [11] is described as follows: probe aXIP binding to arrayed compounds – biochemical, NeuroSMM set, 635/667 nm fluorescence, primary screen (AID 1119).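 Further: probe is the protein aXip251-270 applied at 1 µg/mL to compound-printed slides; binding of probe to printed compounds measured as 667 nm fluorescence plus signal to noise.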 The conditions noted are these: small-molecule microarray, higher = more signal, called active from +8 up or from −8 down.
Experiment [12] can be described thus: probe aNOTCH3 binding on compound microarray – biochemical, small-molecule microarray, 635/667 nm fluorescence, primary screen (AID 1120).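 Further: probe is a biotin-tagged antibody raised against NOTCH3 rather than NOTCH3 protein; score merges spot fluorescence near 667 nm with spot signal to noise.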 The conditions noted are these: higher = more signal.
Experiment [13] is described as follows: probe aNOTCH2 binding on compound microarray – biochemical, small-molecule microarray, 635/667 nm fluorescence, primary screen (AID 1121).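 Further: score merges feature fluorescence read at 667 nm with its signal to noise.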 The conditions noted are these: higher = more signal.
Experiment [14] has as its target Carbonic anhydrase 2 (Homo sapiens) (UniProt P00918). In words: compounds binding carbonic anhydrase 2 – biochemical, small-molecule microarray, Alexa647-labelled CAII, profiling panel (AID 1122). The conditions noted are these: CAII-A647 binding fluorescence, higher = more signal.
A short description of experiment [15]: COS7 lysate on small-molecule microarray, probe aHis, 635 nm (AID 1123).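 Further: z-score combines 667nm fluorescence intensity with signal-to-noise per printed compound spot.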 Conditions: COS7 cell lysate, fluorescence, higher = more signal.
Experiment [16] in a line: probe aLAP1 signal on lysate-treated microarray – cell lysate, small-molecule microarray, COS7 lysate, primary screen (AID 1124).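 Further: lysate comes from COS7 cells expressing LAP1 and is applied at 0.3 µg/mL; score merges spot fluorescence near 667 nm with signal-to-noise over triplicate slides.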 Conditions: probe aLAP1, fluorescence, higher = more signal.
In a further experiment the test system is Sam68 (KHDRBS1). In words: compounds binding KHDRBS1 protein – biochemical, small-molecule microarray, 635 nm fluorescence, primary screen (AID 1125).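 Further: score merges 667 nm channel intensity with signal to noise over triplicate slides.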 Conditions: higher = more signal.
Experiment [17] relates to Chordin-like protein 2 (CHRDL2). In words: compounds binding chordin-like 2 – biochemical, small-molecule microarray, 635 nm fluorescence, primary screen (AID 1126).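 Further: printed compound slides probed with Chrdl2 protein at 4 µg/mL for 1 h at 4 C; score merges 667 nm emission intensity with signal to noise over three replicate slides.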 Conditions: fluorescence 635 nm, higher = more signal.
Experiment [18] addresses Concanavalin-A (Canavalia ensiformis) (UniProt P02866). In words: compounds binding concanavalin A lectin – biochemical, small-molecule microarray, Alexa647 label, 635 nm, artefact control for SMM control protein annotation, primary screen (AID 1127).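 Further: z combines 667 nm emission intensity with signal-to-noise across three replicate slides.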 Conditions: ConA-A647 binding fluorescence, higher = more signal.

Chain of Concanavalin-A (Canavalia ensiformis) (P02866 whole entry, looked up): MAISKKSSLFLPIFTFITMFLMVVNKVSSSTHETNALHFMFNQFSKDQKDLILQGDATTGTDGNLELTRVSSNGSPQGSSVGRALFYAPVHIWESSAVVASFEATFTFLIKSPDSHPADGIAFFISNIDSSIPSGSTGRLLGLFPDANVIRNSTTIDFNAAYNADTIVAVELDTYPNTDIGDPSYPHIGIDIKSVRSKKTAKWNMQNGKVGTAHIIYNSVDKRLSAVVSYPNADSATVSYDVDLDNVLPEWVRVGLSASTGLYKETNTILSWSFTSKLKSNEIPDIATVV
Chain of Left-right determination factor 2 (Homo sapiens) (O00292 whole entry, looked up): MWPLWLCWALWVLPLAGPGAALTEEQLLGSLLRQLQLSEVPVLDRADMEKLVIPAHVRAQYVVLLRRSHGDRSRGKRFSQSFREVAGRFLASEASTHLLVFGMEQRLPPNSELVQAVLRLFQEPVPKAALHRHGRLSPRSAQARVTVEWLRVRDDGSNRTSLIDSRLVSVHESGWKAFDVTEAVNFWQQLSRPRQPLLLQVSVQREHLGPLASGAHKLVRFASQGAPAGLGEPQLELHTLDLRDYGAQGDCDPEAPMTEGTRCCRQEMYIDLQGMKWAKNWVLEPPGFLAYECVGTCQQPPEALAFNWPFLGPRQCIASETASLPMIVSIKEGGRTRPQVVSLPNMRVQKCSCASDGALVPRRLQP

On to `O=C1NC(=O)C2C1C=CC(C(O)c1cc(C(F)(F)F)cc(C(F)(F)F)c1)N2Nc1ccc(Cl)cc1Cl` (stereo not given), for which the composite z-score in experiment [1] was -0.158; in experiment [3] it was -0.256; in experiment [4], 1.91; in [5] it was 1.29; in [6], -0.0405; in experiment [7] it was 0.431. For the same compound, the composite z-score in [8] was 0.676; in [9] it was 1.86; in experiment [10], 0.526; with Albumin (Bos taurus), 0.839; in experiment [12], 0.0833; in experiment [13] it was -0.0703. Further, the composite z-score in experiment [14] is 0.583; in experiment [15] it was 2.45; in [16], 0.554; in the experiment with Sam68 (KHDRBS1) it was -0.163; in experiment [17] it was -0.464; in [18], -0.415. The same compound returned a z-score in experiment [2] of -0.99. The composite Z-score in experiment [11] is 0.809 (inactive).

Consider `COC(=O)[C@@]1(Cc2ccccc2)[C@H]2c3cc(C(=O)N4CCCC4)n(C[C@H](O)CO)c3C[C@H]2CN1C(=O)c1ccccc1`, for which the composite z-score in [1] is 0.391; in [3] it was -0.43; in experiment [4] it was 2.06; in experiment [5] it was 0.142; in experiment [6], -0.124; in experiment [7], -0.316. Besides, the composite z-score in experiment [8] was -0.107; in [9], 2.96; in experiment [10], -0.187; in the experiment with Albumin (Bos taurus) it was 0.659; in [12], 0.152; in [13] it was 0.0837. In addition, the composite z-score was 0.907 in experiment [14]; 1.79 in experiment [15]; 0.288 in experiment [16]; 0.18 in the experiment on Sam68 (KHDRBS1); -1.34 in experiment [17]; -0.311 in [18]. Further, the z-score in experiment [2] is -0.925. For the same compound, the composite Z-score in [11] was -0.164 (inactive).

Take `CC(C)C(O)C1C=CC2C(=O)N(C)C(=O)C2N1Nc1ccccc1` (stereo not given): the composite z-score in [1] is 0.0819; in experiment [3], 0.163; in experiment [4], 0.774; in [5], -0.473; in experiment [6], 0.175; in experiment [7], 0.679. The composite z-score in [8] was 1.66; in [9], 2.27; in experiment [10] it was 1.25; in the experiment with Albumin (Bos taurus), 1.04; in experiment [12], 0.585; in experiment [13], 0.45. Besides, the composite z-score in [14] was found to be 0.812; in [15] it was 1.86; in [16], 1.01; in the experiment on Sam68 (KHDRBS1), 1.12; in experiment [17] it was 0.164; in experiment [18], 0.871. In experiment [2], the z-score was 0.247. In experiment [11], the composite Z-score was 0.469 (inactive).

As to `CCCc1cccc(=O)o1`, the composite z-score in [1] is 0.364; in experiment [3], 0.427; in [4], 0.0369; in experiment [5], -0.116; in experiment [6] it was 0.0037; in experiment [7], 0.0723. The composite z-score is 0.0638 in experiment [8]; 0.898 in [9]; 0.696 in experiment [10]; 0.387 in the experiment with Albumin (Bos taurus); -0.0665 in [12]; -0.127 in experiment [13]. Besides, the composite z-score in [14] turned out to be 0.43; in [15] it was 0.897; in [16], 0.359; in the experiment with Sam68 (KHDRBS1) it was 0.699; in experiment [17], 0.221; in experiment [18] it was 0.828. In experiment [2], the z-score was -0.672. In experiment [11], the composite Z-score was -0.75 (inactive).

In the case of `COCCOC(=O)N1C(=O)[C@@]2(c3cc(C#CC4(O)CCCCCC4)ccc31)[C@H](C(N)=O)[C@H]1C(=O)O[C@H](c3ccccc3)[C@H](c3ccccc3)N1[C@@H]2c1ccc(O)cc1`, the composite z-score in experiment [1] is 1.4; in experiment [3], 0.556; in [4], 0.36; in experiment [5], -0.471; in [6] it was -0.0203; in [7], -0.206. The composite z-score in [8] was 0.225; in experiment [9], 0.0793; in experiment [10], 0.74; with Albumin (Bos taurus), 0.21; in experiment [12], 0.676; in experiment [13] it was -0.0349. Also, the composite z-score came out at 0.181 in experiment [14]; 1.27 in experiment [15]; 0.298 in [16]; 1.12 with Sam68 (KHDRBS1); 0.47 in experiment [17]; 0.866 in experiment [18]. Moreover, the z-score in [2] is -1.39. In experiment [11], the composite Z-score is -0.014 (inactive).
